{"source": "the supplement of paper PMC4380459"}
{"tested_on": "tubulin (bovine brain)", "assay": "tubulin polymerization end-point dOD, fold change relative to DMSO vehicle; higher = more polymerization (stabilization)", "conditions": "50 µM; 60 min; 37 °C", "description": "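In-vitro tubulin polymerization assay (Cytoskeleton HTS kit) with 4 mg/ml bovine brain tubulin in G-PEM buffer and compound at 50 uM (0.5% DMSO). Turbidity was read at 340 nm every minute for 1 h at 37 C. The end-point change in OD (dOD) was converted to % fold change relative to the DMSO vehicle (0%), and runs were scaled using DMSO and Taxol controls. The paper calls >20% an effect, 20-40% weak and >40% strong; positive values mean stabilization, negative values destabilization. Scale: negative = destabilization.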", "units": {"tubulin polymerization end-point dOD": "%"}}
{"smiles": "Cc1cccc(/C=N/N=C2\\NC(=O)C(Cc3cccc(C)c3)S2)c1", "note": "(stereo not given)", "tubulin polymerization end-point dOD": 9.8}
{"smiles": "CCN(CC)c1ccc(NC(=O)C2CC=CCC2)cc1", "note": "(stereo not given)", "tubulin polymerization end-point dOD": -23.9}
{"smiles": "COc1ccc2nc(SCC(=O)NCCc3ccc(OC)c(OC)c3)c(C)cc2c1", "tubulin polymerization end-point dOD": -15}
{"smiles": "Cc1cc2cc3c(cc2nc1SCC(=O)Nc1c(C)cccc1C)OCO3", "tubulin polymerization end-point dOD": 145}
{"smiles": "Cc1ccc2[nH]c(=O)c(CN(CC3COCCO3)C(=O)Nc3ccccc3Cl)cc2c1", "note": "(stereo not given)", "tubulin polymerization end-point dOD": 23.1}
{"smiles": "O=C(Nc1ncc(Cc2ccc(Cl)cc2)s1)c1cccnc1", "tubulin polymerization end-point dOD": 7.93}
{"smiles": "O=C(c1cncn1-c1ccccc1)N1CCN(c2cccc(Cl)c2)CC1", "tubulin polymerization end-point dOD": -50}
{"smiles": "COc1ccc(C2=NOC(=O)/C2=N/Nc2ccc(Cl)cc2)cc1", "tubulin polymerization end-point dOD": 19}
{"smiles": "O=C(Nc1ccc(N2CCc3sccc3C2)nc1)c1ccccc1Br", "tubulin polymerization end-point dOD": 14.9}
{"smiles": "COc1cc(OC)cc(C(=O)N(Cc2ccccc2OC)Cc2cc3c(C)ccc(C)c3[nH]c2=O)c1", "tubulin polymerization end-point dOD": 12.8}
{"smiles": "Nc1nc(SCC(=O)NC2CCCCC2)nc2sc3c(c12)CCCC3", "tubulin polymerization end-point dOD": -12}
{"smiles": "O=C1CCCN1c1ccc(S(=O)(=O)Oc2ccc(Cl)cc2)cc1", "tubulin polymerization end-point dOD": -18.4}
{"smiles": "Cc1cc2nc(/C=C/c3cccnc3)sc2cc1C", "tubulin polymerization end-point dOD": -34.3}
{"smiles": "Cc1cc2cc3c(cc2nc1SCC(=O)NC(C)(C)C)CCC3", "tubulin polymerization end-point dOD": 63.4}
{"smiles": "Cc1cc2cc(CN(CC3CCCO3)C(=S)Nc3ccccc3)c(=O)[nH]c2cc1C", "note": "(stereo not given)", "tubulin polymerization end-point dOD": -20.3}
{"smiles": "CS(=O)(=O)N1CCCc2cc(C(=O)Cn3cnc4scc(-c5ccc(F)cc5)c4c3=O)ccc21", "tubulin polymerization end-point dOD": -30.9}
{"smiles": "Cc1ccc(C(=O)Nc2ncc(Cc3ccccc3Br)s2)cn1", "tubulin polymerization end-point dOD": -35.9}
{"smiles": "Cn1c(C(=O)Nc2ccc(-c3nccs3)cc2)cc(Br)c1Br", "tubulin polymerization end-point dOD": 15.5}
{"smiles": "CCCn1c(SCC(=O)Nc2ccccc2OC)nnc1-c1cccnc1", "tubulin polymerization end-point dOD": -56.1}
{"smiles": "CCOc1ccc(C2=[NH+]c3ccccc3C(c3cccnc3)=NN2)cc1", "tubulin polymerization end-point dOD": 109}
{"smiles": "Nc1c(C(=O)c2ccccc2)sc2nc3c(cc12)CCCC3", "tubulin polymerization end-point dOD": 59.7}
{"smiles": "Cc1cc2cc3c(cc2nc1SCC(=O)NC1CCCC1)OCCO3", "tubulin polymerization end-point dOD": 10.3}
{"smiles": "CC(=O)c1c(C)[nH]c(C(=O)Nc2ccc(N3CCCC3=O)cc2)c1C", "tubulin polymerization end-point dOD": -9.36}
{"smiles": "Cc1cc(NC(=O)CSc2nnc3c(C)cc4c(C)ccc(C)c4n23)no1", "tubulin polymerization end-point dOD": -40.7}
{"smiles": "Cc1ccc2cc(C)c3nn(CCNC(=O)c4ccncc4)c(=O)n3c2c1", "tubulin polymerization end-point dOD": -34.2}
{"smiles": "CCS(=O)(=O)N1CCc2cc(C3=NN=C(NCc4ccc5c(c4)OCO5)SC3)ccc21", "tubulin polymerization end-point dOD": 227}
{"smiles": "Cc1ccc2cc(C#N)c(SCC(=O)c3ccc(F)cc3)nc2c1C", "tubulin polymerization end-point dOD": 20}
{"smiles": "CCc1ccc2nc(SCC(=O)Nc3cc(C)ccc3C)c(C#N)cc2c1", "tubulin polymerization end-point dOD": -12.2}
{"smiles": "COc1ccc2cc(CN(Cc3ccco3)C(=O)Nc3ccccc3OC)c(=O)[nH]c2c1", "tubulin polymerization end-point dOD": 43.9}
{"smiles": "Cc1ccc2cc(C#N)c(SCC(=O)c3ccccc3)nc2c1", "tubulin polymerization end-point dOD": -46.9}
{"smiles": "CCCn1c(NC(=O)C2CC(=O)N(c3ccc4c(c3)OCCO4)C2)nc2ccccc21", "note": "(stereo not given)", "tubulin polymerization end-point dOD": -4.32}
{"smiles": "N#Cc1ccsc1NC(=O)C1COc2ccccc2C1", "note": "(stereo not given)", "tubulin polymerization end-point dOD": -10.4}
{"smiles": "COc1ccc2cc(CN(Cc3ccccc3Cl)C(=O)Nc3ccccc3OC)c(=O)[nH]c2c1", "tubulin polymerization end-point dOD": -4.53}
{"smiles": "Cc1ccc(Nc2nc(N)nc(CN3C(=O)NC(C)(c4ccccc4)C3=O)n2)cc1", "note": "(stereo not given)", "tubulin polymerization end-point dOD": 48.1}
{"smiles": "O=C(Nc1ccc(CNc2ncnc3cc(Cl)ccc23)cc1)C1CC1", "tubulin polymerization end-point dOD": 8.64}
{"smiles": "O=C1N/C(=N/N=C/c2ccccc2O)SC1Cc1cc(C(F)(F)F)ccc1Cl", "note": "(stereo not given)", "tubulin polymerization end-point dOD": -23}
{"smiles": "Cc1ccc2cc(C)c3nn(CCNC(=O)c4cccnc4)c(=O)n3c2c1", "tubulin polymerization end-point dOD": -40.4}
{"smiles": "Cc1ccc2cc(CN(CC3CCCO3)C(=S)Nc3ccccc3)c(=O)[nH]c2c1", "note": "(stereo not given)", "tubulin polymerization end-point dOD": 0.1}
{"smiles": "COc1cccc(/C=N/NC(=O)c2ccc(N3CCCC3=O)cc2)c1", "tubulin polymerization end-point dOD": 11.9}
{"smiles": "CCc1ccccc1NC(=O)CSc1nc2cc3c(cc2cc1C#N)OCCO3", "tubulin polymerization end-point dOD": -23.9}
